Source: PubChem BioAssay (NCATS)
Records with an inconclusive call do not appear. Unless noted, calls follow the shape of the dose curve; as a rule, active = well fitted activation curve with a large enough effect; inconclusive = small, poorly fitted or top-dose-only effect; inactive = flat fitted curve, though single readings scatter.

Experiment: Confirmation and Secondary Assay for Modulators of Hemoglobin Beta Chain Splicing at IVS2 654 locus (AID 910);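 also: per-well total GFP intensity by laser scanning cytometry after 2-day treatment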
Details: HeLa EGFP-654 splicing reporter, GFP fluorescence, 48 h; series mostly up to 46.1 µM; activation (splicing correction): at the top concentration
In short: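 HeLa cells stably carrying EGFP interrupted by mutant beta-globin IVS2-654 intron (CMV-driven) were treated with compound for 2 days at 37C; corrected splicing was scored as total peak GFP intensity per well (488 nm excitation, 500-520 nm emission).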
Also: % of control where 0% means no effect.

Activation (splicing correction), inactive:
CC1CC[C@@]2(C(=O)O)CC[C@]3(C)C(=CCC4[C@@]5(C)CCC(O)C(C)(C)C5CC[C@@]43C)C2C1C (some centres undefined) -1.02% [at 38.3 µM]
CN1C2CC(OC(=O)C(CO)c3ccccc3)C[C@@H]1[C@H]1OC21 (some centres undefined) 3.6%
CCOC(=O)C1=C[C@@]2(CC)CCCN3CCc4c(n1c1ccccc41)C32 (some centres undefined) 3.6%
CC(CCC(=O)O)C1CCC2C3CC[C@H]4CC(O)CC[C@@]4(C)C3CC[C@@]12C (some centres undefined) -6.74%
COc1c(CC(=O)c2cc3c(cc2O)OC(C)(C)C(O)C3)ccc2c1C=CC(C)(C)O2 (centres undefined) -4.35%
CNC(C)C1CC[C@H](N)[C@@H](OC2C(N)C[C@H](N)[C@@H](OC3OC[C@](C)(O)C(NC)[C@H]3O)C2O)O1 (some centres undefined) 3.34%
C=C1c2c(Cl)ccc(O)c2C(O)=C2C(=O)[C@]3(O)C(O)=C(C(N)=O)C(=O)C(N(C)C)C3C(O)C12 (some centres undefined) -7.93%
CN1C[C@H](C(=O)N[C@@]2(C)O[C@@]3(O)C4CCCN4C(=O)C(Cc4ccccc4)N3C2=O)C[C@H]2c3cccc4[nH]cc(c34)C[C@H]21 (some centres undefined) 1.71%
COc1cc2c(cc1OC)C1C(=O)c3c(cc4c(c3O)C=CC(C)(C)O4)OC1CO2 (centres undefined) -2.22% [at 38.3 µM]
COC(=O)C1C(O)CC[C@H]2CN3CCc4c([nH]c5ccccc45)C3C[C@H]12 (some centres undefined) -1.68% [at 38.3 µM]
COc1cc2c(cc1OC)C1C(=O)c3c(O)cc4c(c3OC1CO2)C=CC(C)(C)O4 (centres undefined) -7.82%
COc1cc2c(c(OC)c1OC)-c1ccc(OC)c(=O)cc1C(NC(C)=O)CC2 (centres undefined) -7.01%
CC(=O)OC1CCC2(C)C3=C(CCC2C1(C)C)[C@@]1(C)CCC(C(C)CCC=C(C)C)[C@@]1(C)CC3 (some centres undefined) 2.59%
CC1(C)C(=O)C=C[C@]2(C)C1CC(=O)[C@]1(C)C2CC[C@@]2(C)C(c3ccoc3)OC(=O)C3O[C@@]321 (some centres undefined) -6.68%

Experiment: qHTS Assay for Identification of Small Molecule Agonists for Hypoxia Response Element Signaling Pathway (AID 914; active = well fitted activation curve with a large enough effect in the signal ratio, with a control signal flat, not every such curve was filed as active; the % refers to the signal ratio)
Details: ME-180 (cervical carcinoma) HRE-bla reporter, beta-lactamase ratio, CoCl2, 17 h; stronger effect = higher value
In short: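 Cells were plated overnight, pin-dosed with compound in a titration series, co-stimulated with EC50 CoCl2 and incubated 17 hours at 37 degrees Celsius. CCF4 substrate was then loaded, and AC50 values came from the 460nm/530nm ratio.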

activation, inactive:
C[C@@H]1/C=C\CC(=O)OC[C@H](C)C(=O)N[C@@H](C)C(=O)OC1 0.738%
C[C@H]1COC(=O)[C@H]2CCCN2C(=O)[C@@H](C)COC(=O)[C@H](Cc2ccccc2)NC1=O -0.107%
COC(=O)[C@H](Cc1ccccc1)NC(=O)[C@@H](C)CO 5.86%
COC(=O)C/C=C\[C@@H](C)[C@@H](/C=N\O[C@@H](C)CN1CCCc2nc(C)c(C)cc21)NS(=O)(=O)c1ccc(C)cc1 4.52%
Cc1ccc(S(=O)(=O)N[C@H]2COC(=O)C/C=C\[C@@H](C)[C@H](NS(=O)(=O)c3ccc(C)cc3)COC(=O)[C@H](C)NC(=O)C/C=C\[C@H]2C)cc1 3.42%
CCOC(=O)CCN1C(=O)[C@H]2[C@@H]3[C@H](O)[C@H](O)CC(=O)[C@H]3CC[C@H]2C1=O 2.87%

Experiment: Confirmation and Secondary Assay for Modulators of Hemoglobin Beta Chain Splicing at IVS2 705 locus (AID 930);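 also: HeLa cells stably expressing the EGFP-705 splicing reporter; GFP fluorescence per well restored by corrected splicing of the IVS2-705 intron in EGFP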
Details: HeLa EGFP-705 splicing reporter, GFP fluorescence, 48 h; series mostly up to 46.1 µM; activation: at the top concentration
In short: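 Splice-correction reporter: EGFP cDNA split by beta-globin intron 2 bearing the 705 mutation, stably in HeLa. Compound incubation 2 days, 37C; fluorescent objects 5-250 µm summed per well.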

activation, inactive:
CC1CC[C@@]2(C(=O)O)CC[C@]3(C)C(=CCC4[C@@]5(C)CCC(O)C(C)(C)C5CC[C@@]43C)C2C1C (some centres undefined) -0.895% [at 38.3 µM]
CN1C2CC(OC(=O)C(CO)c3ccccc3)C[C@@H]1[C@H]1OC21 (some centres undefined) -1.98%
CCOC(=O)C1=C[C@@]2(CC)CCCN3CCc4c(n1c1ccccc41)C32 (some centres undefined) 3.59%
CC(CCC(=O)O)C1CCC2C3CC[C@H]4CC(O)CC[C@@]4(C)C3CC[C@@]12C (some centres undefined) 2.98%
COc1c(CC(=O)c2cc3c(cc2O)OC(C)(C)C(O)C3)ccc2c1C=CC(C)(C)O2 (centres undefined) 0.879%
CNC(C)C1CC[C@H](N)[C@@H](OC2C(N)C[C@H](N)[C@@H](OC3OC[C@](C)(O)C(NC)[C@H]3O)C2O)O1 (some centres undefined) 0.554%
C=C1c2c(Cl)ccc(O)c2C(O)=C2C(=O)[C@]3(O)C(O)=C(C(N)=O)C(=O)C(N(C)C)C3C(O)C12 (some centres undefined) 1.35%
CN1C[C@H](C(=O)N[C@@]2(C)O[C@@]3(O)C4CCCN4C(=O)C(Cc4ccccc4)N3C2=O)C[C@H]2c3cccc4[nH]cc(c34)C[C@H]21 (some centres undefined) 0.876%
COc1cc2c(cc1OC)C1C(=O)c3c(cc4c(c3O)C=CC(C)(C)O4)OC1CO2 (centres undefined) 0.18% [at 38.3 µM]
COC(=O)C1C(O)CC[C@H]2CN3CCc4c([nH]c5ccccc45)C3C[C@H]12 (some centres undefined) 2.03% [at 38.3 µM]
COc1cc2c(cc1OC)C1C(=O)c3c(O)cc4c(c3OC1CO2)C=CC(C)(C)O4 (centres undefined) -0.0883%
COc1cc2c(c(OC)c1OC)-c1ccc(OC)c(=O)cc1C(NC(C)=O)CC2 (centres undefined) 0.24%
CC(=O)OC1CCC2(C)C3=C(CCC2C1(C)C)[C@@]1(C)CCC(C(C)CCC=C(C)C)[C@@]1(C)CC3 (some centres undefined) -1.81%
CC1(C)C(=O)C=C[C@]2(C)C1CC(=O)[C@]1(C)C2CC[C@@]2(C)C(c3ccoc3)OC(=O)C3O[C@@]321 (some centres undefined) 0.349%
